The record followed here is PubChem BioAssay.

In experiment [1] the test system is PRMT1 (protein arginine N-methyltransferase 1). Nature of the experiment: small molecules binding arginine methyltransferase PRMT1 – biochemical, small-molecule microarray, 635 nm fluorescence, primary screen (AID 1088).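 Also: binding of Prmt1 protein to compounds spotted on small-molecule microarray slides.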 As to conditions: higher = more signal.
Experiment [2] in a line: growth effects on S. cerevisiae YJM789 – YJM789 clinical isolate, OD600, 24 h, basal, primary screen (AID 1089).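 Also: growth of clinical yeast isolate S. cerevisiae YJM 789 seeded 1000 cells per well; test concentration not given here.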 The settings on record: higher = more signal, called active from +8 up or from −8 down.
Experiment [3] can be described thus: S. pombe growth modifiers, basal conditions – strain 972, OD600, 24 h, no modulator, primary screen (AID 1090).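 Also: basal condition with compound alone and no growth modifier present; test concentration not given here.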 As to conditions: S. pombe 972 growth, higher = more signal, called active from +8 up or from −8 down.
A short description of experiment [4]: budding yeast growth modifiers under rapamycin – strain BY4716, OD600, 96 h, primary screen (AID 1091). Also: test concentration not given here. The settings on record: S. cerevisiae BY4716 + rapamycin, higher = more signal, called active from +8 up or from −8 down.
The target in experiment [5] is Torsin-1A-interacting protein 2 (Homo sapiens) (UniProt Q8NFQ8). Nature of the experiment: small molecules binding lysate-expressed LULL1 – cell lysate, human LULL1 lysate, 635/667 nm fluorescence, primary screen (AID 1092).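 Also: probe is lysate of COS7 cells overexpressing human LULL1; score merges per-feature 667 nm fluorescence with signal-to-noise.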 The settings on record: small-molecule microarray, hLULL1 lysate binding, 635 nm fluorescence; higher = more signal.
Torsin-1A-interacting protein 2 (Homo sapiens), sequence (Q8NFQ8 whole entry, looked up): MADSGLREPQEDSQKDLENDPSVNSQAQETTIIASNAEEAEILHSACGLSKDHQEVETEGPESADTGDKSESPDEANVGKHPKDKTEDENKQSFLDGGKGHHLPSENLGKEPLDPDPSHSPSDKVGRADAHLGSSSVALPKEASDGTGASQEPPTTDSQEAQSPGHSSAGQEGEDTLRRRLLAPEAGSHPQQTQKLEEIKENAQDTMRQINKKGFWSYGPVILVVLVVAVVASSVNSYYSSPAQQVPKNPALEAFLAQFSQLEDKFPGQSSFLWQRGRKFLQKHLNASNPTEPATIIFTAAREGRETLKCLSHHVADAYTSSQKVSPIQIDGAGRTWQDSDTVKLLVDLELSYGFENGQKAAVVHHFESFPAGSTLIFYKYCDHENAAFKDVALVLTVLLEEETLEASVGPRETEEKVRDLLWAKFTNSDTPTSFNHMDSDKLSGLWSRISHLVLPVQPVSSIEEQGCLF
Experiment [6] is described as follows: optical density change of DRC41 E. coli – strain DRC41, OD650, 24 h, E. coli filamentation project, primary screen (AID 1093).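 Also: MC1000 strain lacking acrAB efflux and sulA so SOS filamentation is blocked; test concentration not given here.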 As to conditions: E. coli DRC41 growth, higher = more signal, called active from +8 up or from −8 down.
A short description of experiment [7]: probe aLefty2 binding to arrayed compounds – biochemical, biotinylated probe, 635/667 nm fluorescence, primary screen (AID 1094).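 Also: score merges spot fluorescence near 667 nm with spot signal-to-noise ratio.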 As to conditions: small-molecule microarray, higher = more signal.
The test system of experiment [8] is Noggin (protein binding on small-molecule microarray). As to the kind of experiment: small molecules binding Noggin protein – biochemical, 635/667 nm fluorescence, primary screen (AID 1095).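 Also: score merges 667 nm feature fluorescence with signal to noise over triplicate slides.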 The settings on record: 635 nm fluorescence, higher = more signal.
In experiment [9] the target is Neurogenic locus notch homolog protein 3 (Homo sapiens) (UniProt Q9UM47). As to the kind of experiment: small molecules binding NOTCH3 protein – biochemical, 635/667 nm fluorescence, primary screen (AID 1096). As to conditions: small-molecule microarray, 635 nm fluorescence, higher = more signal.
Neurogenic locus notch homolog protein 3 (Homo sapiens), sequence (Q9UM47 whole entry, looked up): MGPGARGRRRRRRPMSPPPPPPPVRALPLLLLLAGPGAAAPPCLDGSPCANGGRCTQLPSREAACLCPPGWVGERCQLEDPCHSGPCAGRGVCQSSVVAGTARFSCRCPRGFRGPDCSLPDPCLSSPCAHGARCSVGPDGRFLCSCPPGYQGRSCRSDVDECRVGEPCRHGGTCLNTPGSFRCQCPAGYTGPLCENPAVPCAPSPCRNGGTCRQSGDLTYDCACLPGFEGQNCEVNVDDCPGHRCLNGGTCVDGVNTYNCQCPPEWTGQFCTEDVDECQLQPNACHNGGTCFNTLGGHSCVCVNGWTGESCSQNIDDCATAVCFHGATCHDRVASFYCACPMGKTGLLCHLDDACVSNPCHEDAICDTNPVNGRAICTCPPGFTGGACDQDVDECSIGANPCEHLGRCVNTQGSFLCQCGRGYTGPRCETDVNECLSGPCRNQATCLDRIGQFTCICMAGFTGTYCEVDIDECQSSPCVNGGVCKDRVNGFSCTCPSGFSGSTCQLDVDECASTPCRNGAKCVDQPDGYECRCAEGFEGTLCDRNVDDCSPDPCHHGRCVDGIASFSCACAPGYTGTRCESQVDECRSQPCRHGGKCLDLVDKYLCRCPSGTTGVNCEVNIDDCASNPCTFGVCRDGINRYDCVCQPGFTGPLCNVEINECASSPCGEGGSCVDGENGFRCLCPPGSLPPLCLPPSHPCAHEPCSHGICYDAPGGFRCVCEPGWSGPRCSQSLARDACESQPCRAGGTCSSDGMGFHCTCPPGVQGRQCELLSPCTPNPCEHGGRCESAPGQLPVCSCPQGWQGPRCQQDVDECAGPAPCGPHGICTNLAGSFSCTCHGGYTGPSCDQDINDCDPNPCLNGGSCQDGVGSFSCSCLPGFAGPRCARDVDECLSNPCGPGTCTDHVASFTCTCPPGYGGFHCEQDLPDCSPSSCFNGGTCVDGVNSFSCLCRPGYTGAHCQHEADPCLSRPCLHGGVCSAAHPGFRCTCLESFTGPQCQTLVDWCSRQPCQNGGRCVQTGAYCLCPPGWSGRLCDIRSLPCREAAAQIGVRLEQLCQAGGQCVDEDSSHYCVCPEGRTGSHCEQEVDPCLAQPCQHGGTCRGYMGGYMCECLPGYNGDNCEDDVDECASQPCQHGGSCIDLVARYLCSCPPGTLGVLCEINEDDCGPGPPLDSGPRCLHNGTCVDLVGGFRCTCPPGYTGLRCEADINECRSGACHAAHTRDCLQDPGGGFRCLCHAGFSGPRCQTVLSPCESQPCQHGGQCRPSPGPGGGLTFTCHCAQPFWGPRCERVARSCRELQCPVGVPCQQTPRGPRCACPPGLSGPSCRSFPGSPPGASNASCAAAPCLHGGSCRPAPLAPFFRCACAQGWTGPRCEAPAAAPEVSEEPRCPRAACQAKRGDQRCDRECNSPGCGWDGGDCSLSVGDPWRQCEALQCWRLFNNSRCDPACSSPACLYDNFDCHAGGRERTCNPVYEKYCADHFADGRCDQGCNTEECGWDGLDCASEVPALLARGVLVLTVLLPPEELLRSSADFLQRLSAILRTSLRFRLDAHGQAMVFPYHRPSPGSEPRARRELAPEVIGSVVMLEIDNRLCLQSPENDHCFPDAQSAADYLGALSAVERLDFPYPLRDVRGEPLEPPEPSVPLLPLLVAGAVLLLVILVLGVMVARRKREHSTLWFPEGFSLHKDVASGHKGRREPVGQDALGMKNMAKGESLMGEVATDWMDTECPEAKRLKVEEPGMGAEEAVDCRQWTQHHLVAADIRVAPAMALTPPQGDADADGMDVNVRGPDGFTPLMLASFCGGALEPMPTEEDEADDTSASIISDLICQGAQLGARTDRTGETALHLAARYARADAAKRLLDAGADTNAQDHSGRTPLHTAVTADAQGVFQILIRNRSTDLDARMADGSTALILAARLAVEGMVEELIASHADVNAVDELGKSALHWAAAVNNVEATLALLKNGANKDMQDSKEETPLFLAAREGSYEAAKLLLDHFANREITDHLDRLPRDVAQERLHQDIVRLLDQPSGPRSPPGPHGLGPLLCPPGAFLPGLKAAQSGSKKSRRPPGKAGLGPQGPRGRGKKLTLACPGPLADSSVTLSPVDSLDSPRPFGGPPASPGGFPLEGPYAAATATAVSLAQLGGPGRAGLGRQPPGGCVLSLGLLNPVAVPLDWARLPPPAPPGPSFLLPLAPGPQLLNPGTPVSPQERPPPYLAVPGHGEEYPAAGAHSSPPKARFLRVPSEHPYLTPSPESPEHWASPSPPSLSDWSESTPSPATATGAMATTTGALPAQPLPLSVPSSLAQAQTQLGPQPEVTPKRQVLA
A short description of experiment [10]: probe aEGFR binding to arrayed compounds – biochemical, biotinylated probe, 635/667 nm fluorescence, primary screen (AID 1097).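 Also: probe is a biotinylated anti-EGFR antibody binding compounds printed on slides; score combines fluorescence near 667 nm and signal to noise of each spot.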 As to conditions: small-molecule microarray, higher = more signal.
Experiment [11] has as its system Plasmodium falciparum Sir2 (PF13_0152, Sir2A). As to the kind of experiment: Plasmodium falciparum Sir2A binding compounds – biochemical, small-molecule microarray, 635 nm fluorescence, primary screen (AID 1098).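 Also: score merges spot fluorescence intensity with its signal-to-noise ratio.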 The settings on record: fluorescence 635 nm, higher = more signal.
A short description of experiment [12]: probe aDKK1 binding to arrayed compounds – biochemical, biotinylated probe, 635/667 nm fluorescence, primary screen (AID 1099).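 Also: score merges 667nm spot fluorescence with signal to noise across triplicate slides; reference of the scale not given here.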 As to conditions: small-molecule microarray, higher = more signal.
The nature of experiment [13]: probe aCHRDL2 binding to arrayed compounds – biochemical, biotinylated probe, 635/667 nm fluorescence, primary screen (AID 1100). As to conditions: small-molecule microarray, higher = more signal.
A short description of experiment [14]: change in splice reporter luminescence, either direction, cell-based, HEK293, spliceosome inhibition project, primary screen (AID 1101).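 Also: HEK293 cells carrying a splicing-competent luciferase reporter gene; test concentration not given here.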 As to conditions: HEK293 splicing luciferase reporter, 24 h, higher = more signal, called active from +8 up or from −8 down. (In general: In a reporter assay the amount or activity of a reporter protein is the signal.)
Experiment [15] addresses Fibroblast growth factor 10 (Homo sapiens) (UniProt O15520). As to the kind of experiment: compounds binding fibroblast growth factor 10 – biochemical, small-molecule microarray, 635 nm fluorescence, primary screen (AID 1102). The settings on record: FGF10 binding, fluorescence 635 nm, higher = more signal.
Experiment [16] relates to glycogen synthase kinase-3 (GSK3A per assay name; protocol says GSK3B). Nature of the experiment: compounds binding glycogen synthase kinase-3 – biochemical, small-molecule microarray, 635 nm fluorescence, GSK3A, primary screen (AID 1103). Also: the record names both GSK3A and GSK3B. As to conditions: fluorescence 635 nm, higher = more signal.
For experiment [17], the target named is Epidermal growth factor receptor (Homo sapiens) (UniProt P00533). Nature of the experiment: compounds binding epidermal growth factor receptor – biochemical, small-molecule microarray, 635 nm fluorescence, primary screen (AID 1104).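 Also: score merges 667 nm emission intensity with spot signal to noise over triplicate slides.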 As to conditions: EGFR binding, higher = more signal.
Epidermal growth factor receptor (Homo sapiens), sequence (P00533 whole entry, looked up): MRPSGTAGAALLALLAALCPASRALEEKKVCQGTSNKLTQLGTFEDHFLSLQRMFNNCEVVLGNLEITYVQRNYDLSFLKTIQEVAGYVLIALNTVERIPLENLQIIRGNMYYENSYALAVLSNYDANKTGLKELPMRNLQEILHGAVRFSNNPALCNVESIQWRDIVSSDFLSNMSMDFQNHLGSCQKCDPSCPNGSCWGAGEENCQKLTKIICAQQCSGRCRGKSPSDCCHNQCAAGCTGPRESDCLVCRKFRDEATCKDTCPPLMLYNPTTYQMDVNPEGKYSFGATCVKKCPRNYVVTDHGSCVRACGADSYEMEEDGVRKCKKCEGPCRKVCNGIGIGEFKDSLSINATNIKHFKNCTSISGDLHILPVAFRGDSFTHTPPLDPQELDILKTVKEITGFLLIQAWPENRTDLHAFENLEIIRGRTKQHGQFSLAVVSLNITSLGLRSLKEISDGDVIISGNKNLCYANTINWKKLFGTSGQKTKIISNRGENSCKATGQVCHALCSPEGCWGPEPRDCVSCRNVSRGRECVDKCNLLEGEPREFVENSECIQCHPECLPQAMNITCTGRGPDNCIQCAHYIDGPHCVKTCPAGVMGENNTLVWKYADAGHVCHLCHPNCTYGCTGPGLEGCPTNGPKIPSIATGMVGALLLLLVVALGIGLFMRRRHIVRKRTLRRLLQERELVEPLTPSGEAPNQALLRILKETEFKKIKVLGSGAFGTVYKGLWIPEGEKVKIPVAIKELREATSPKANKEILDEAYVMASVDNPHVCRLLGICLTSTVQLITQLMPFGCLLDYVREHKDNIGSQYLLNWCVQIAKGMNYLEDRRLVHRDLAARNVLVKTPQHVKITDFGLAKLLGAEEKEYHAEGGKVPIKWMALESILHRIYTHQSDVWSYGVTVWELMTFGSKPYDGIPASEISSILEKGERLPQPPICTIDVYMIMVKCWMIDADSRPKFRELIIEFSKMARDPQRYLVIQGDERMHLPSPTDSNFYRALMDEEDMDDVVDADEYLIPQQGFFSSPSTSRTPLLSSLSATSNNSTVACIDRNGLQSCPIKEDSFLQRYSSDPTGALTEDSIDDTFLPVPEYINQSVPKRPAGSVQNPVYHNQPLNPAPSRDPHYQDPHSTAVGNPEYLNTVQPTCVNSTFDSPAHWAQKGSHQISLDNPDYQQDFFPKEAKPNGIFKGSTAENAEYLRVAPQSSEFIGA
For experiment [18], the target named is Follistatin-related protein 3 (Homo sapiens) (UniProt O95633). As to the kind of experiment: compounds binding follistatin-related protein 3 – biochemical, small-molecule microarray, 635 nm fluorescence, primary screen (AID 1105).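 Also: score merges emission near 667 nm and signal to noise per printed spot across three slides.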 The settings on record: FSTL3 binding, higher = more signal.
Follistatin-related protein 3 (Homo sapiens), sequence (O95633 whole entry, looked up): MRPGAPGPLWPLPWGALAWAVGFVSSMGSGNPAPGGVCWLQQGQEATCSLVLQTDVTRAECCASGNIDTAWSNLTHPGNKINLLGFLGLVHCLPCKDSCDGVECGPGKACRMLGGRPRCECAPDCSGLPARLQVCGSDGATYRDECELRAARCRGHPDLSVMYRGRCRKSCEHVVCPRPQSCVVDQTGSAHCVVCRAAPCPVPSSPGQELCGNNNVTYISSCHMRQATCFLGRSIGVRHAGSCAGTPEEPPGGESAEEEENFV
Experiment [19] has as its target Dickkopf-related protein 1 (Homo sapiens) (UniProt O94907). Nature of the experiment: small molecules binding DKK1 protein – biochemical, small-molecule microarray, 635 nm fluorescence scan, primary screen (AID 1106).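 Also: score merges emission near 667 nm with signal to noise over three replicate slides.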 The settings on record: higher = more signal.
The subject of experiment [20] is Inhibin beta A chain (activin A). Nature of the experiment: small molecules binding activin A – biochemical, small-molecule microarray, 635 nm fluorescence scan, primary screen (AID 1107).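 Also: mouse activin A protein probed at 4.33 µg/mL on printed slides; score merges bound-protein fluorescence near 667 nm with spot signal-to-noise.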 The settings on record: INHBA, higher = more signal.

Active and inactive are the calls of the source.

Fibroblast growth factor 10 (Homo sapiens), sequence (O15520 whole entry, looked up): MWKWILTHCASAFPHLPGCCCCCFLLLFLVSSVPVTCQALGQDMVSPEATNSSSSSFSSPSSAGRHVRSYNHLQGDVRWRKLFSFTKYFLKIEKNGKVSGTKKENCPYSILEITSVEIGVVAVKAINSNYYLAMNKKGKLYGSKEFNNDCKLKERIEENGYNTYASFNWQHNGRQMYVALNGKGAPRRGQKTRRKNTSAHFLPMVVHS
Dickkopf-related protein 1 (Homo sapiens), sequence (O94907 whole entry, looked up): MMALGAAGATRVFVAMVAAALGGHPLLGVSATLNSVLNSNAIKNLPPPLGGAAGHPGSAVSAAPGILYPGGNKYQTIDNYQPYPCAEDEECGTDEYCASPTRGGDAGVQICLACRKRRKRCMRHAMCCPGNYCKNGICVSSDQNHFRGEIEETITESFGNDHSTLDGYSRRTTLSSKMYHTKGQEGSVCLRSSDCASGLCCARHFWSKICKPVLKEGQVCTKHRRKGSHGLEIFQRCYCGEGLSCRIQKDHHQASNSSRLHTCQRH

On to `COCCOC(=O)N1C(=O)[C@@]2(c3cc(C#CCCO)ccc31)[C@H](C(=O)Nc1nc3ccccc3s1)[C@H]1C(=O)O[C@H](c3ccccc3)[C@H](c3ccccc3)N1[C@@H]2c1ccc(O)cc1`, for which the composite z-score worked out at 1.54 in experiment [1]; 2.79 in [5]; 0.027 in experiment [7]; 0.797 in experiment [8]; 1.03 in experiment [9]; 0.152 in [10]. Moreover, the composite z-score came out at 0.972 in [11]; 0.513 in experiment [12]; 0.355 in experiment [13]; 1.16 in experiment [15]; 1.34 in experiment [16]; 0.989 in [17]. Further, the values for the composite z-score in [18], in experiment [19] and in experiment [20] were 1.43, 0.957 and 0.211, respectively. Moreover, the z-score is 1.32 (inactive) in experiment [2]; 0.663 (inactive) in experiment [3]; 2.23 (inactive) in experiment [4]; 0.467 (inactive) in [6]; -0.221 (inactive) in experiment [14].

As for `COCCOC(=O)N1C(=O)[C@@]2(c3cc(C#CC4=CCCCC4)ccc31)[C@H](c1ccccc1OCCO)N1[C@H](c3ccccc3)[C@H](c3ccccc3)OC(=O)[C@H]1[C@@H]2C(=O)N1CCN(c2ncccn2)CC1`, the composite z-score in [1] was 1.57; in experiment [5] it was 0.456; in experiment [7] it was -0.142; in experiment [8] it was 0.729; in [9] it was 1.12; in experiment [10], -0.067. Also, the composite z-score in experiment [11] is 0.749; in experiment [12], -0.149; in [13], -0.513; in [15] it was 0.751; in [16], 1.28; in experiment [17] it was 0.502. Further, the composite z-score in experiment [18] was determined as 1.06; in [19], 0.489; in [20] it was 0.333. Further, the z-score in experiment [2] was 0.218 (inactive); in experiment [3], -0.377 (inactive); in experiment [4], 2.44 (inactive); in experiment [6], 1.05 (inactive); in experiment [14], -1.46 (inactive).

As for `CC#CCO[Si](C#Cc1ccccc1)(C(C)C)C(C)C`, the composite z-score in experiment [1] is -0.877; in [5], -0.669; in [7], -0.135; in experiment [8], 0.709; in [9], 0.231; in experiment [10], -0.203. The composite z-score in experiment [11] is -0.849; in experiment [12] it was -0.105; in [13] it was 0.194; in experiment [15], 0.754; in [16], -0.872; in experiment [17], 0.457. Further, the composite z-score in [18] is -0.719; in experiment [19] it was -0.999; in experiment [20], 1.14. The z-score in experiment [2] was -1.72 (inactive); in experiment [3], -19.5 (active); in experiment [4], -1.86 (inactive); in experiment [6], -0.304 (inactive); in experiment [14], 1.07 (inactive).

As for `O=C(NCCN1CCOCC1)[C@@H]1c2ccccc2C(=O)N(Cc2ccccc2Cl)[C@H]1c1ccc(CO)cc1`, the composite z-score is -0.7 in experiment [1]; -0.201 in experiment [5]; -0.547 in experiment [7]; -1.31 in experiment [8]; -1.4 in experiment [9]; -0.362 in [10]. Besides, the composite z-score in [11] is -0.855; in experiment [12] it was -0.633; in [13] it was -0.803; in [15] it was -1.16; in experiment [16] it was -0.52; in [17], -0.494. In addition, the figures for the composite z-score in experiment [18], in [19] and in [20] were 0.0801, -0.569 and 0.823, respectively. The z-score in [2] is 0.506 (inactive); in experiment [3], 0.545 (inactive); in experiment [4], -0.214 (inactive); in [6], 0.561 (inactive); in experiment [14], -0.284 (inactive).

With `CN(C)c1ccc(C(O)C2C=CC3C(=O)NC(=O)C3N2Nc2ccccn2)cc1` (stereo not given), the composite z-score in experiment [1] was 0.757; in experiment [5], 1.31; in experiment [7] it was -0.118; in [8], 0.438; in experiment [9], 1; in experiment [10], 0.107. Moreover, the composite z-score in [11] was found to be 1.15; in experiment [12] it was 0.206; in [13], 0.201; in experiment [15] it was 0.79; in experiment [16] it was 0.464; in experiment [17], 0.729. In addition, the values for the composite z-score in [18], in [19] and in [20] were 1.45, 1.3 and 0.921, respectively. Moreover, the z-score in experiment [2] is -0.0671 (inactive); in [3], 0.716 (inactive); in experiment [4] it was 0.504 (inactive); in experiment [6] it was -1.26 (inactive); in experiment [14], 0.936 (inactive).
